Screening results from PubChem.
HCV inh: blocks hepatitis C virus; Potency, µM (titrated, usually from 41.8 µM), for the others: top-dose activity change, negative = inhibition, most hits filed as inhibitors; AID 651820; Huh7.5.1 HCVcc-Cre infection, luciferase reporter, 44 h; 340,000 tested, 3.4% active; further: potency means the concentration at half of the fitted maximal effect; on the % scale 0 is the no-effect control and ±100 the full control effect
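HCVcc-Cre virus at an moi near 0.5 was added right after compound to cells cultured 4 h from seeding (1,000 cells/well). Luciferase activity was determined 44 h later, 15 min after substrate addition at RT.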
Shiga toxin inh: blocks Shiga toxin action in Vero cells; Vero cells, Shiga toxin protein synthesis inhibition reporter; inhibition, % at 38.7 µM; 290,000 tested, 9.2% active; AID 2315; in the data active means inhibition mostly above about 28%, no sharp cut-off; inactive means mostly below about 43%; further: 0% is about no effect
AMA1 RON2 block: AMA1-RON2 (P. falciparum) interaction inhibition; AlphaScreen AMA1-biotinylated RON2 peptide binding; Potency, µM (series often up to 58.2 µM), without a hit: top-dose activity change, negative = inhibition, most hits filed as inhibitors; 360,000 tested, 0.2% active;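 further: potency means the concentration at half of the fitted maximal effect; 0% = vehicle wells and -100% = peptide control; nearly all actives have a fitted effect of over 45% in size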
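AMA1 (3D7) with his tag at 25 nM final met compounds first, then biotinylated RON2 peptide at 25 nM; detection used donor plus acceptor beads, 10 µg/mL apiece, read by AlphaScreen after 30 min at room temperature.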
Pf growth 48h: P. falciparum growth inhibition at 48 hours (one generation); P. falciparum luciferase growth in erythrocytes, 48 h; Potency, µM (highest dose often 28.7 µM), inactives show at the highest dose activity change, negative = inhibition, hits mostly inhibitors; 310,000 tested, 5.9% active; AID 504832; further: potency means the concentration at half of the fitted maximal effect; on the % scale 0 is the no-effect control and ±100 the full control effect
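Luminescence readout; reporter = integrated firefly luciferase in P. falciparum. RBC culture at 2% hematocrit, 0.1% parasitemia final, 37 C/5% CO2; decreased signal taken as growth inhibition.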
Pf growth 96h: P. falciparum growth inhibition at 96 hour, primary screen for plastid delayed-death inhibitors. AID 504834. 320,000 tested, 6.9% active. P. falciparum luciferase reporter growth, 96 h. Potency, µM (doses to about 28.7 µM), inactives show at the highest dose activity change, negative = inhibition, usual class: inhibitors; further: potency means the concentration at half of the fitted maximal effect; on the % scale 0 is the no-effect control and ±100 the full control effect
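Erythrocytes infected with luciferase-expressing P. falciparum were dispensed at 2% hematocrit and 0.05% parasitemia (final), then incubated with compounds 96 hours at 37 C in 5% CO2. Luminescence after detection reagent addition reported growth.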
CHX counter: affects cycloheximide protein synthesis inhibition readout, counter-screen | max response, % | AID 2314 | cell reporter, cycloheximide protein synthesis inhibition counterscreen | 300,000 tested, 12% active; in the data active means max response mostly above about 13%, no sharp cut-off; inactive means mostly below about 14%; further: read at 38.3 µM for the half of the compounds with a filed dose; 0% is about no effect
Numbers without * were called inactive. A selection: hits, their analogues and other compounds. The true share with any hit is near 21%. Unless noted, the call rests on the fitted dose curve; in most records, active means well fitted curve in the direction sought with a large enough effect; inconclusive means small, poorly fitted or top-dose-only effect, or another doubt; inactive means no such curve, though single readings can be large; an effect the other way counts as inactive or inconclusive.

Screening CN(C)CCCNS(=O)(=O)c1ccc(N2CCN(Cc3ccc4c(c3)OCO4)CC2)c([N+](=O)[O-])c1 returned HCV inh 5.62µM*, Shiga toxin inh -5.8, AMA1 RON2 block -13.5%, Pf growth 48h 11.7µM*, Pf growth 96h 9.28µM* and CHX counter -5.1.
`CCOc1ccccc1N(CC(=O)NCCSCc1ccco1)S(=O)(=O)c1ccccc1` gave HCV inh 12.6µM*, Shiga toxin inh -7.4, AMA1 RON2 block -3.4%, Pf growth 48h 8.28µM*, Pf growth 96h 9.8% and CHX counter -0.8.
`CN(C)c1ccc(NC(=O)c2ccc(COc3cccc(Cl)c3)o2)cc1` gave HCV inh -27.7%, Shiga toxin inh 77.2*, AMA1 RON2 block 28.2µM* and CHX counter 54.9*.
Screening Cc1cccc(C)c1OCC(O)CN1CCc2ccccc2C1 (stereo not drawn) returned HCV inh 12.6µM* and AMA1 RON2 block -12.4%.
`COc1ccccc1N(CC(=O)N(C)Cc1ccccc1)S(=O)(=O)c1cccs1` gave HCV inh -27.6%, AMA1 RON2 block 10.8%, Pf growth 48h inconclusive and Pf growth 96h inconclusive.
For CC(=O)Oc1c(Br)cc(N(C(C)=O)S(=O)(=O)c2ccccc2)c2ccccc12 the results were HCV inh inconclusive, AMA1 RON2 block 14.9%, Pf growth 48h 3.29µM*, Pf growth 96h inconclusive and CHX counter 1.9.
For CC(C)=CCC/C(C)=C/CNC(=O)C[C@H]1C[C@H](C(=O)N2CCOCC2)[C@@]2(C)c3[nH]c4cc(CCC(=O)N(C)C)ccc4c3CCN2C1=O the results were HCV inh inconclusive and AMA1 RON2 block -7.5%.
For COc1ccccc1N1CCN(/N=C\c2ccccc2)CC1 the results were HCV inh 2.4%, AMA1 RON2 block -12.0%, Pf growth 48h 45.0%, Pf growth 96h inconclusive and CHX counter 56.6*.
`CC1(C)CC(=O)C2=C(C1)Nc1ccccc1NC2c1ccccn1` (stereo not drawn) gave HCV inh 3.6%, Shiga toxin inh 13.2, AMA1 RON2 block -21.8%, Pf growth 48h 13.2%, Pf growth 96h 39.6% and CHX counter 8.4.
`CCOCCCN(C(=O)Cn1nnc2ccccc21)C(C(=O)NCc1ccco1)c1ccncc1` (stereo not drawn) gave HCV inh 9.2%, Shiga toxin inh -12.7, AMA1 RON2 block 9.5%, Pf growth 48h -5.7%, Pf growth 96h inconclusive and CHX counter -3.5.
Screening COc1ccccc1N1CCN(/N=C\c2sccc2C)CC1 returned HCV inh -5.2%, Shiga toxin inh 99.4*, AMA1 RON2 block 12.6µM*, Pf growth 48h 48.8%, Pf growth 96h inconclusive and CHX counter 38.4.
`Cc1cccc(-c2cccc3nccn23)c1` gave AMA1 RON2 block -1.9%.
`CCN(CC)CCCN(C(=O)c1ccco1)c1nc(-c2ccc(C)cc2)cs1` gave HCV inh inconclusive, Shiga toxin inh -16.4, AMA1 RON2 block -11.3%, Pf growth 48h inconclusive, Pf growth 96h 60.3% and CHX counter -0.9.
`COc1ccc(C(=O)c2ccc(OC)c(OC)c2OC)cc1` gave HCV inh inconclusive and AMA1 RON2 block 8.4%.
`COc1ccc(C2C3=C(CC(C)(C)CC3=O)Oc3ncn(CCCn4ccnc4)c(=N)c32)cc1` (stereo not drawn) gave HCV inh 9.1%, Shiga toxin inh -10.0, AMA1 RON2 block -5.9%, Pf growth 48h 9.28µM*, Pf growth 96h 5.22µM* and CHX counter 2.0.
`CCCCc1sc(-c2c(C#N)c(N)nc3c2CCCCC3)cc1[N+](=O)[O-]` gave HCV inh inconclusive, Shiga toxin inh -13.7, AMA1 RON2 block -10.5%, Pf growth 48h 6.4%, Pf growth 96h -14.4% and CHX counter -1.7.
For COc1c(Cl)cc(Cl)cc1/C=N/NC(=O)c1nnn(-c2nonc2N)c1CN1CCC(C)CC1 the results were HCV inh inconclusive, Shiga toxin inh -2.7, AMA1 RON2 block -4.8%, Pf growth 48h inconclusive, Pf growth 96h -12.0% and CHX counter -2.0.
Screening O=C(c1cc(-c2ccc(Cl)cc2)on1)N1CCc2ccccc2C1 returned HCV inh 19.7%, Shiga toxin inh -9.2, AMA1 RON2 block -2.5%, Pf growth 48h 3.4%, Pf growth 96h 18.1% and CHX counter -2.6.
Screening Cc1[nH][nH]c(=O)c1N=Nc1ccccc1Cl returned HCV inh -6.8%, Shiga toxin inh 55.9*, AMA1 RON2 block -6.5%, Pf growth 48h 0.3%, Pf growth 96h 21.8% and CHX counter 22.1*.
`COc1ccc(/C=N/Nc2nccnc2Cl)cc1` gave HCV inh -0.9%, Shiga toxin inh 38.5, AMA1 RON2 block 12.6%, Pf growth 96h 188.6% and CHX counter 35.7*.
For O=C(Nc1cc(S(=O)(=O)N2CCCCC2)ccc1N1CCOCC1)c1cc(=O)[nH]c2ccccc12 the results were HCV inh -22.7%, Shiga toxin inh -2.1, AMA1 RON2 block -5.7%, Pf growth 48h inconclusive, Pf growth 96h 8.28µM* and CHX counter -2.0.
Screening Cc1ccc(C)c(-n2ccnc2SCC(=O)Nc2cccc(S(=O)(=O)NC3=NCCC3)c2)c1 returned HCV inh -16.9%, AMA1 RON2 block -3.8%, Pf growth 48h inconclusive and Pf growth 96h inconclusive.
Screening COc1cc(C(=O)Nc2ccc(N(C)C)cc2)c([N+](=O)[O-])cc1OC returned HCV inh -12.1%, Shiga toxin inh 107.0*, AMA1 RON2 block -18.5%, Pf growth 48h 75.6%, Pf growth 96h 7.9% and CHX counter 40.7*.
`O=C(Nc1cccnc1)C1CCN(S(=O)(=O)c2ccc(Cl)cc2)CC1` gave HCV inh 22.2%, Shiga toxin inh -10.8, AMA1 RON2 block -4.8%, Pf growth 48h 1.9%, Pf growth 96h -28.0% and CHX counter -0.6.
Screening Cc1cccc(Cc2nnc(CCC(=O)NCc3ccncc3C)o2)c1 returned HCV inh 6.3%, Shiga toxin inh 34.7, AMA1 RON2 block 1.0%, Pf growth 48h inconclusive, Pf growth 96h inconclusive and CHX counter 31.3*.
CC1(C)CC(=O)c2sc(N3CCCCC3)nc2C1 was read as HCV inh 2.4%, Shiga toxin inh 92.0*, AMA1 RON2 block 37.1%, Pf growth 48h 89.8%, Pf growth 96h 259.6% and CHX counter 28.6*.
For CCOc1ccc2ccc(OCC)c(/C=N/n3cnnc3)c2c1 the results were HCV inh inconclusive, Shiga toxin inh 30.7, AMA1 RON2 block -4.7%, Pf growth 48h 0.1%, Pf growth 96h 21.1% and CHX counter 9.4*.
Screening CCOc1ccc(OCc2ccc(C(=O)NCc3cccnc3)o2)cc1 returned HCV inh inconclusive, Shiga toxin inh -3.8, AMA1 RON2 block -1.3%, Pf growth 48h 0.3%, Pf growth 96h inconclusive and CHX counter 14.3.
